# Measurements taken from the supplement of paper PMC10849652.
# About 7,900 targets were measured; listed, in parts, are those with a hit and a random draw of the rest. About 0.6% of all pairs of compound and target were hits. Unmarked numbers belong to inactive results.
# How the values were obtained:
# Test in all cases: log2 fold change, soluble protein after heating vs DMSO (PISA); higher = thermal stabilisation; K562 cells, 10 uM, 30 min; active = over 0.2 and 3.5 SD of the protein, either way, in both replicates (recomputed)
# [1] = compound: CC1=NC(=CC=C1)C2=C(N=C(N2)C(C)(C)C)C3=CC4=NC=CN=C4C=C3
# Outline: (§1)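 K562 cells at 2×10^6 cells/mL were treated for 30 min with 10 μM compound, and aliquots were heated for 3 min over 48°C-58°C before pooling. Extraction used PBS with 0.5% NP-40 at 4°C, and soluble protein was the supernatant after 21,000xg for 90 min, measured by TMTpro 16plex LC-MS/MS with channel sums equalised. Thermal stability values, relative to control samples and from duplicates, are log2 fold changes.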
# Nexturastat A = compound: CCCCN(Cc1ccc(C(=O)NO)cc1)C(=O)Nc1ccccc1 [Nexturastat A]
# Outline: as §1
# barasertib = compound: CCN(CCCOc1ccc2c(Nc3cc(CC(=O)Nc4cccc(F)c4)[nH]n3)ncnc2c1)CCOP(=O)(O)O [barasertib]
# Outline: as §1
# [2] = compound: CC1=C(C=C(C=C1)NC(=O)C2=CC(=CC=C2)C(C)(C)C#N)NC3=CC4=C(C=C3)N=CN(C4=O)C
# Outline: as §1
# [3] = compound: CC1=CC=C(C=C1)SC2=C3C=C(SC3=CN=C2)C(=O)N
# Outline: as §1
# vemurafenib = compound: CCCS(=O)(=O)Nc1ccc(F)c(C(=O)c2c[nH]c3ncc(-c4ccc(Cl)cc4)cc23)c1F [vemurafenib]
# Outline: as §1
# [4] = compound: CCCS(=O)(=O)Nc1ccc(F)c(C(=O)c2c[nH]c3ncc(Cl)cc23)c1F
# Outline: as §1
# [5] = compound: CCCc1cc(C)[nH]c(=O)c1CNC(=O)c1cc(-c2ccnc(N3CCN(C)CC3)c2)cc2c1cnn2C(C)C
# Outline: as §1
# givinostat = compound: CCN(CC)Cc1ccc2cc(COC(=O)Nc3ccc(C(=O)NO)cc3)ccc2c1 [givinostat]
# Outline: as §1
# [6] = compound: CC1=C(C=C(C=C1)NC(=O)C2=CC(=CC=C2)N(C)C)NC(=O)C3=CC=C(C=C3)O
# Outline: as §1
# UniProt Q6R327, sequence (Q6R327 whole entry, looked up): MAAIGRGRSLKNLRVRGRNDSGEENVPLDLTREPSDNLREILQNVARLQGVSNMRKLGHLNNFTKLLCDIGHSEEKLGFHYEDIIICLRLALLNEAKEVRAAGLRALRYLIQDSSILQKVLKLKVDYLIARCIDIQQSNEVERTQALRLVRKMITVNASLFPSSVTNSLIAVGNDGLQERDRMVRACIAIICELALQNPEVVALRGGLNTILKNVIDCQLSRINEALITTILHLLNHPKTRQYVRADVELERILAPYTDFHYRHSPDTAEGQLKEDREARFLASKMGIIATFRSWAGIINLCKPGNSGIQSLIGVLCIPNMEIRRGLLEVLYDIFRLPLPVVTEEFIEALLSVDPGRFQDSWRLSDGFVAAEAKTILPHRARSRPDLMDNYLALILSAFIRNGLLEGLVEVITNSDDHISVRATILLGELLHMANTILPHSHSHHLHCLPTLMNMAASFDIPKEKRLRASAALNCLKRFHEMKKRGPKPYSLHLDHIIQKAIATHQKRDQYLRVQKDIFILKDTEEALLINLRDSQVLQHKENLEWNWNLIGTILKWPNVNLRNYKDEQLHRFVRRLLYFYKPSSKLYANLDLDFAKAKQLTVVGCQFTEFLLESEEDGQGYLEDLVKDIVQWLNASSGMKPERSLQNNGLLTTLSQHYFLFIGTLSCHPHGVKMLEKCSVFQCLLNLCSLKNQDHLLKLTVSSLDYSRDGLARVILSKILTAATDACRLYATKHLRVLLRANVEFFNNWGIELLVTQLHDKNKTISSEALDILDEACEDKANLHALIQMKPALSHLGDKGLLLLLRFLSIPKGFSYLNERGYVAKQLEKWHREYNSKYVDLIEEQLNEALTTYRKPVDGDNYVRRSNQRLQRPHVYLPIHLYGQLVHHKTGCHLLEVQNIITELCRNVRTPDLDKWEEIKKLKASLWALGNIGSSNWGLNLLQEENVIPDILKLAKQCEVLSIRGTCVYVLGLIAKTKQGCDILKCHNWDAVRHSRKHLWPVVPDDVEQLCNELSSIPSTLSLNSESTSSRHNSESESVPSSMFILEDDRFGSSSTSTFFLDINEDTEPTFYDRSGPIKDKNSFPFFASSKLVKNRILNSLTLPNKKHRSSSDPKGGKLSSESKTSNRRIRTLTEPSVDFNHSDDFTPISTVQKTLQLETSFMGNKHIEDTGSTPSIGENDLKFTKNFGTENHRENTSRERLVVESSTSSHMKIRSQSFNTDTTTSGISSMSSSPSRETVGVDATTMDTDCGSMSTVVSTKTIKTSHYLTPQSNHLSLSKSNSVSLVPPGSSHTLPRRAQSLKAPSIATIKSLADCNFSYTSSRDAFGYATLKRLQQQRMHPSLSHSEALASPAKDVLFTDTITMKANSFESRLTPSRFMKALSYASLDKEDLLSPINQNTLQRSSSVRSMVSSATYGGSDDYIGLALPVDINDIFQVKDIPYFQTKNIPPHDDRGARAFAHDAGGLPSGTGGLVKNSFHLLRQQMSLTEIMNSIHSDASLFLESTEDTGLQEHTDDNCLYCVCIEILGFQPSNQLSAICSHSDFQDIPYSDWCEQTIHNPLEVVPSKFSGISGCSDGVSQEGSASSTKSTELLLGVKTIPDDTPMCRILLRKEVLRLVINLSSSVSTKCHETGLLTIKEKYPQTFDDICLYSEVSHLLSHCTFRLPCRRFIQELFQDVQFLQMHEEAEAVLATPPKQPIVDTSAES
# UniProt Q5VTB9, sequence (Q5VTB9 whole entry, looked up): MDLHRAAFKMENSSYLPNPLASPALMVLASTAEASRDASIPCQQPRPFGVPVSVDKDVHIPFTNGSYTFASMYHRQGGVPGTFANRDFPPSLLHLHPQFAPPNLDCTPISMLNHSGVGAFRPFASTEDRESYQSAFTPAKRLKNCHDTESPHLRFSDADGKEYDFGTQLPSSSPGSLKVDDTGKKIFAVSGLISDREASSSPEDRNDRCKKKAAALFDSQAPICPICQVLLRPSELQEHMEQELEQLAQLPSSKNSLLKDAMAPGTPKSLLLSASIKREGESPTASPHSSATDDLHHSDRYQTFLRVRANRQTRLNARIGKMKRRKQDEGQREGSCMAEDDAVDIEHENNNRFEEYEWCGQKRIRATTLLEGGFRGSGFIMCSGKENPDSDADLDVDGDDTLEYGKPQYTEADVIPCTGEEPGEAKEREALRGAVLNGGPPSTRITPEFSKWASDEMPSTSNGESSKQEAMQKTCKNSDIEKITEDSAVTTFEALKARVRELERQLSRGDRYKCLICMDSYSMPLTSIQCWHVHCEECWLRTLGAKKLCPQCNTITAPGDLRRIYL
# UniProt Q02383, sequence (Q02383 whole entry, looked up): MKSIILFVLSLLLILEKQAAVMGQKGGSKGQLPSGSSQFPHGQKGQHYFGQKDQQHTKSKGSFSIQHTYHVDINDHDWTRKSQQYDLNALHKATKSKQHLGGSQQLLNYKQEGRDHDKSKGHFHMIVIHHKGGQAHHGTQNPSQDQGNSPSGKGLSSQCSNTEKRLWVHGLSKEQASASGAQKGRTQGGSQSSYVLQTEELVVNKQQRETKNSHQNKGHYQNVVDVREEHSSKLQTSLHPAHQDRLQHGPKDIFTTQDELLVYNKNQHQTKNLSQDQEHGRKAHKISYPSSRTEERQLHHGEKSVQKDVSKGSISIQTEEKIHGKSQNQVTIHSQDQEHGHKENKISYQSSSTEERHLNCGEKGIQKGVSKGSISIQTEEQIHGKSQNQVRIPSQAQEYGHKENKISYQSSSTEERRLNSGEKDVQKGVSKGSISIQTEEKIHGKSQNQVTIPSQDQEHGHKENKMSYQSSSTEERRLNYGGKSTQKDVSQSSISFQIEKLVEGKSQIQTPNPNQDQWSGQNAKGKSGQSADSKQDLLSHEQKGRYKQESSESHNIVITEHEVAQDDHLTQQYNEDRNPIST
# UniProt A1X283, sequence (A1X283 whole entry, looked up): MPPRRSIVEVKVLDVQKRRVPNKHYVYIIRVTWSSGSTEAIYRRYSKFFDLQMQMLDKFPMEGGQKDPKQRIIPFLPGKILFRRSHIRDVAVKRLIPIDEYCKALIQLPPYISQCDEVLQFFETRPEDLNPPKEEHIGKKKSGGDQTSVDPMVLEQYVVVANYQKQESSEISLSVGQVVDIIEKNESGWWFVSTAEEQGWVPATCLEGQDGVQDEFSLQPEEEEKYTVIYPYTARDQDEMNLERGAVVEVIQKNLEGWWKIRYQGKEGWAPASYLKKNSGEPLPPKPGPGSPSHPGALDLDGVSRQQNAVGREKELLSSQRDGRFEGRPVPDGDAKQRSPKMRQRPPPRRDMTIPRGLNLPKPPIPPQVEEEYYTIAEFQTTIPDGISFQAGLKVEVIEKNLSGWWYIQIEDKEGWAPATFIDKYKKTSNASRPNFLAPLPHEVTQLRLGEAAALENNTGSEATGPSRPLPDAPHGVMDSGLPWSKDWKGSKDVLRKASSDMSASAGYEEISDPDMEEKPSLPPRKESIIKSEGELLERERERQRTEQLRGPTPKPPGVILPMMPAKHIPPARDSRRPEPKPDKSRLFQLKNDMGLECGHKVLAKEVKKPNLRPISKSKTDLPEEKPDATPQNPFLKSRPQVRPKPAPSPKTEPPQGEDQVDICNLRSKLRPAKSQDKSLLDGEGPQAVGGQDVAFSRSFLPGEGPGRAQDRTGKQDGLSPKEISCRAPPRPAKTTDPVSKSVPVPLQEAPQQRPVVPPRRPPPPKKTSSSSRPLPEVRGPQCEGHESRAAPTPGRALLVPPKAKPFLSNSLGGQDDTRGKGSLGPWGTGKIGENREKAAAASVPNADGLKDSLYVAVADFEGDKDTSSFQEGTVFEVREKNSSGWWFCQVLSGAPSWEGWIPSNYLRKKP
# UniProt Q8IZE3, sequence (Q8IZE3 whole entry, looked up): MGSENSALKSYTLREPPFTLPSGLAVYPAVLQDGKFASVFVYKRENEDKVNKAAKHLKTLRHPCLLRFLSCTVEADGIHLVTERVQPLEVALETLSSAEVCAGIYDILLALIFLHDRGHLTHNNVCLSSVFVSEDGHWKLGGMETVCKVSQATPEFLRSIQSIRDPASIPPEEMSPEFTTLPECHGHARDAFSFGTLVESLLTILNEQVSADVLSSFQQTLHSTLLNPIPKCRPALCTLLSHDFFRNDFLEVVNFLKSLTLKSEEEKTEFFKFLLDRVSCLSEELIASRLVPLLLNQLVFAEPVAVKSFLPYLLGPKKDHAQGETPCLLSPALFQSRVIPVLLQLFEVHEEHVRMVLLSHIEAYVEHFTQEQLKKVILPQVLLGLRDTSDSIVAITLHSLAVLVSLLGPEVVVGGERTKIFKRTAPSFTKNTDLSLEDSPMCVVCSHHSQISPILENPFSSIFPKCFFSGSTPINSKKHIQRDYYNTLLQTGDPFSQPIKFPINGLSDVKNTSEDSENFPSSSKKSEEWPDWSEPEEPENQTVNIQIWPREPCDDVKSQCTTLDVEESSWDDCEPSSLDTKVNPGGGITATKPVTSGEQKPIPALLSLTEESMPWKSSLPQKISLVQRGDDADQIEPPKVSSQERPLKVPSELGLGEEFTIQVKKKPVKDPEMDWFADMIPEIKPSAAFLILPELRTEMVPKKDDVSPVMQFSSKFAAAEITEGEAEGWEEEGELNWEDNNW
# UniProt O75446, sequence (O75446 whole entry, looked up): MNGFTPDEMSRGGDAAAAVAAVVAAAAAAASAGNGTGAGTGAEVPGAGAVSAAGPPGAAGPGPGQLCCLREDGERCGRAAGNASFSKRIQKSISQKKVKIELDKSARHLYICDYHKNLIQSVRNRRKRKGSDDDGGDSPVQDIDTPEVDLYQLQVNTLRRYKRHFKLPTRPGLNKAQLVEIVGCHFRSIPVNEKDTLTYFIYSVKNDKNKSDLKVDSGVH
# UniProt O95716, sequence (O95716 whole entry, looked up): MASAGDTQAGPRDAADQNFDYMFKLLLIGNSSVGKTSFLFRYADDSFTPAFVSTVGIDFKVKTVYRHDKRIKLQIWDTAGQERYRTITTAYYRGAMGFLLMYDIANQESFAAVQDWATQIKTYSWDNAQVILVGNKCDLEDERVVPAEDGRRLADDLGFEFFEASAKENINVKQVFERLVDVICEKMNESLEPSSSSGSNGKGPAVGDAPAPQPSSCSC
# UniProt Q9BWJ5, sequence (Q9BWJ5 whole entry, looked up): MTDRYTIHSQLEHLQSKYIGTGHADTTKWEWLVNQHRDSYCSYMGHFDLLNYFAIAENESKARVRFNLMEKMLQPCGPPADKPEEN
Target,log2 fold change [1],log2 fold change (Nexturastat A),log2 fold change (barasertib),log2 fold change [2],log2 fold change [3],log2 fold change (vemurafenib),log2 fold change [4],log2 fold change [5],log2 fold change (givinostat),log2 fold change [6]
SAFB2 (UniProt K7EQU4),0.057,0.111,0.295,,,,,,,
SAP30 (UniProt O75446),-0.164,0.025,,-0.292,-0.078,0.04,-0.157,0.037,0.019,
RNF220 isoform 3 (UniProt Q5VTB9),,,,,0.385,,0.201,,-0.059,
RNF2 (UniProt Q99496),0.022,0.024,-0.002,0.155,0.051,-0.066,0.061,0.07,-0.04,
SLC1A3 (UniProt P43003),,-0.099,-0.01,,0.043,-0.043,-0.095,-0.127,-0.1,-0.047
RABGAP1L isoform 5 (UniProt Q5R372),-0.055,-0.009,0,-0.106,-0.047,,-0.016,-0.197,-0.013,
SHROOM2 (UniProt Q13796),-0.206,0.763 (active),0.071,-0.104,0.011,-0.078,-0.179,-0.207,0.238,
RNF26 (UniProt Q9BY78),,,0.124,,,0.281,,,,0.012
RICTOR isoform 3 (UniProt Q6R327),,0.25,,-0.09,0.074,,0.018,,-0.057,
SEMG2 (UniProt Q02383),,-0.062,0.015,-0.038,,,,-0.097,,
SH3PXD2B (UniProt A1X283),,-0.052,0.043,-0.029,,-0.145,,0.187,-0.548 (active),
SCYL3 isoform 2 (UniProt Q8IZE3),0.005,0.004,-0.012,,-0.002,0.008,0.022,-0.01,0.012,-0.061
RAB3D (UniProt O95716),,,0.034,,0.036,-0.113,0.094,0.032,-0.08,0.074
SF3B5 (UniProt Q9BWJ5),0.111,0.042,-0.12,0.003,0.072,-0.055,-0.027,-0.009,0.129,
